Assay [1] has as its target T1, Inhibitor of nuclear factor kappa-B kinase subunit epsilon (Homo sapiens) (UniProt Q14164).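 Further: reported values are averaged percent inhibition figures against human IKKε.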
T1 sequence (whole entry): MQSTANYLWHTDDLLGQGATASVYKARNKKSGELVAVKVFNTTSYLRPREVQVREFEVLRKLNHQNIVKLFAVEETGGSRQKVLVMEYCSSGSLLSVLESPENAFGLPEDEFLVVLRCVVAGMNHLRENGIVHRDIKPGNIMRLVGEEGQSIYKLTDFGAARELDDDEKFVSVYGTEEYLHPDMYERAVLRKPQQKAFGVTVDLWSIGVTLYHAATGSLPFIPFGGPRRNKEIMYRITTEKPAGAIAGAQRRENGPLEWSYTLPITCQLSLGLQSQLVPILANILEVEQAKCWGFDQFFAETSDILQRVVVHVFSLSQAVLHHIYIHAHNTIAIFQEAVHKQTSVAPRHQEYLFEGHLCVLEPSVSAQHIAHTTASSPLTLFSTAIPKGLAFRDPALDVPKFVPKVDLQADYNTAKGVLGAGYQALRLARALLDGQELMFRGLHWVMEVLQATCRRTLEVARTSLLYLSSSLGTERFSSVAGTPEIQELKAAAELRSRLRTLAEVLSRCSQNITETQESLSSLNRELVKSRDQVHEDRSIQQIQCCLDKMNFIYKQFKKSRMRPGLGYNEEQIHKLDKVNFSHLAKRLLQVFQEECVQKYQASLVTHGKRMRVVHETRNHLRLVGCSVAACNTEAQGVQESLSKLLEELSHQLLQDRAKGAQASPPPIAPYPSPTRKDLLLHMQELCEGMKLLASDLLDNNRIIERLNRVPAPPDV
The following applies: at 1 µM.

Assay [2] has as its target T2, Serine/threonine-protein kinase Nek1 (Homo sapiens) (UniProt Q96PY6).
T2 sequence (whole entry): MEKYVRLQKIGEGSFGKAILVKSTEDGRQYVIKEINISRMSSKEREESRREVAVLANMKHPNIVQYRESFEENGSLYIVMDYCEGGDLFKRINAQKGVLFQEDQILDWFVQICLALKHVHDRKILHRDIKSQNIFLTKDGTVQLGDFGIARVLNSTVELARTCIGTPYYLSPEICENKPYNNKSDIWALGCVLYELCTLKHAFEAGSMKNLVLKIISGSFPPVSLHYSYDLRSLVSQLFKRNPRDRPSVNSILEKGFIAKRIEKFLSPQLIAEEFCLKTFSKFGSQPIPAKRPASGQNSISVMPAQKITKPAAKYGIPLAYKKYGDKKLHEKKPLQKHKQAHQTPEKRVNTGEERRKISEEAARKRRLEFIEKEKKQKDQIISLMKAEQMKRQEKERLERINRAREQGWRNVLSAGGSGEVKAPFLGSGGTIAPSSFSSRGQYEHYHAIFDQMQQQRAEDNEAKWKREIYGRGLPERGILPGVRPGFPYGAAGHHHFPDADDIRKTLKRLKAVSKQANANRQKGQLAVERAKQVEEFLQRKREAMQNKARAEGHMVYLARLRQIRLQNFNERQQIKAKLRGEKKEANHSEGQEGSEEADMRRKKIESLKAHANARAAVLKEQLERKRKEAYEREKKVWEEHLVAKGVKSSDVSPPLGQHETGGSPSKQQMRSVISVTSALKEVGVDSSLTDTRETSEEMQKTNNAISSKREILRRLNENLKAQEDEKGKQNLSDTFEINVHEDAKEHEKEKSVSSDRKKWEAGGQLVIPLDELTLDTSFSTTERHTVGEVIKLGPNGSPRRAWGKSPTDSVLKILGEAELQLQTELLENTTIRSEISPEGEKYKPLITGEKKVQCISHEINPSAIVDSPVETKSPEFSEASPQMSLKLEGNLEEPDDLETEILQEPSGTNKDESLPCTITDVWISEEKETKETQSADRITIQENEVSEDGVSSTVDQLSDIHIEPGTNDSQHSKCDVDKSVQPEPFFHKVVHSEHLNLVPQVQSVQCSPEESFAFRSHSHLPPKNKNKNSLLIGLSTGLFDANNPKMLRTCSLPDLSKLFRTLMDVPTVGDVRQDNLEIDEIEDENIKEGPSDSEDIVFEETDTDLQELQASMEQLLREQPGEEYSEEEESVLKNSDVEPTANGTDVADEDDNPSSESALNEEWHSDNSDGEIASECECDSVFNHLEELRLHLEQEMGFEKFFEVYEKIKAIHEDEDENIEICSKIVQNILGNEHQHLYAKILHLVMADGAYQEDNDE
The note with it: at 0.1 µM.

Assay [3] addresses T2, Serine/threonine-protein kinase Nek1 (Homo sapiens). The following applies: at 1 µM.
In assay [4] the target is T3, Serine/threonine-protein kinase Nek2 (Homo sapiens) (UniProt P51955).
T3 sequence (whole entry): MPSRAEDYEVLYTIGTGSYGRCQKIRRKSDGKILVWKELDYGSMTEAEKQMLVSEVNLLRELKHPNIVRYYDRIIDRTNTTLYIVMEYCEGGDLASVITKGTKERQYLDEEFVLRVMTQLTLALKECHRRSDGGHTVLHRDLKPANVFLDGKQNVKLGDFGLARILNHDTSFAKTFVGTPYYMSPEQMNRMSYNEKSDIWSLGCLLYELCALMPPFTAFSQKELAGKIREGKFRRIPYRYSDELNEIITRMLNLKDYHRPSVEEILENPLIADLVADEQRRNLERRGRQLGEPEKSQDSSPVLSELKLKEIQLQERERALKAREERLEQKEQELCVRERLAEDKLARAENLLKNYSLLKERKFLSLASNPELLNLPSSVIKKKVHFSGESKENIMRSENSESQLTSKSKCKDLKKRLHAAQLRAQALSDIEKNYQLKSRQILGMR
The note with it: at 0.1 µM.

Assay [5] addresses T3, Serine/threonine-protein kinase Nek2 (Homo sapiens). The following applies: at 1 µM.
Assay [6] addresses Serine/threonine-protein kinase Nek6 (Homo sapiens) (UniProt Q9HC98). The note with it: at 0.1 µM.
Assay [7] shares this target. The note with it: at 1 µM.
Assay [8] concerns the target Serine/threonine-protein kinase Nek7 (Homo sapiens) (UniProt Q8TDX7). The following applies: at 0.1 µM.
Assay [9] shares this target. The following applies: at 1 µM.
For assay [10], the target named is T4, Serine/threonine-protein kinase Nek9 (Homo sapiens) (UniProt Q8TD19).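 Further: reported value is the mean percent inhibition of NEK9.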
T4 sequence (whole entry): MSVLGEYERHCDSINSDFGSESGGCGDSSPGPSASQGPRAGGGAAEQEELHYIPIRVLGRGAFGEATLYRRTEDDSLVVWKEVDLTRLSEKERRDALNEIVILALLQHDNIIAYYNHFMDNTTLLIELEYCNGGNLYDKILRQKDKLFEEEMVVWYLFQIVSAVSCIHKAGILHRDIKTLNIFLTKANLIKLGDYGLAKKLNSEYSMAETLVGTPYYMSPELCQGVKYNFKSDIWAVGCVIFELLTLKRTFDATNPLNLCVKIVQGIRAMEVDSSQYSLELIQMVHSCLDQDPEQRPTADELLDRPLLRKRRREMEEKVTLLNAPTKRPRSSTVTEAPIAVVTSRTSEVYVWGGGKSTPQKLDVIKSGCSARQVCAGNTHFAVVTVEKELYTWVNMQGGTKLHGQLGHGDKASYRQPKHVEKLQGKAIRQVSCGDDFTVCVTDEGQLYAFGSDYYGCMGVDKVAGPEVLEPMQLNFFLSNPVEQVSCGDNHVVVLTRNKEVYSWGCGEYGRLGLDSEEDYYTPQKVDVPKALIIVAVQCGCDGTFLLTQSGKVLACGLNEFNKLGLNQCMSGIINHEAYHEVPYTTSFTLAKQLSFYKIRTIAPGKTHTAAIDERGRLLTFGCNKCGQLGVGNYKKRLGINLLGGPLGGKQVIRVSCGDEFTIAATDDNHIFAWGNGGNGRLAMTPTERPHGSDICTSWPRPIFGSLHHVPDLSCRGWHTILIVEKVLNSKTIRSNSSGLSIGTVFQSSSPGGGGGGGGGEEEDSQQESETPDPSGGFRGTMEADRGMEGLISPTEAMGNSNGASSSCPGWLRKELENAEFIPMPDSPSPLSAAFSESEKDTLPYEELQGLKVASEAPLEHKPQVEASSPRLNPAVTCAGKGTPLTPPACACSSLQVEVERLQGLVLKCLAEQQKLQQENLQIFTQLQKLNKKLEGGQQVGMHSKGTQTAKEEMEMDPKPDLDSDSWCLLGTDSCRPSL
The note with it: at 0.1 µM.

Sequence of Serine/threonine-protein kinase Nek7 (Homo sapiens) (Q8TDX7 whole entry, looked up): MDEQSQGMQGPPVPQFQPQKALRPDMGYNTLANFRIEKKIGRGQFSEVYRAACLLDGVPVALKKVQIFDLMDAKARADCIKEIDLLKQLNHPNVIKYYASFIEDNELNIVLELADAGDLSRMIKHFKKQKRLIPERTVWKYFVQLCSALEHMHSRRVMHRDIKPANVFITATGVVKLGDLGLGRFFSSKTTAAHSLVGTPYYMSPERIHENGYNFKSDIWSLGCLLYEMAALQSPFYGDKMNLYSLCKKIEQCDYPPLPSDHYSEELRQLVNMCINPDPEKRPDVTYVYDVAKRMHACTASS
Sequence of Serine/threonine-protein kinase Nek6 (Homo sapiens) (Q9HC98 whole entry): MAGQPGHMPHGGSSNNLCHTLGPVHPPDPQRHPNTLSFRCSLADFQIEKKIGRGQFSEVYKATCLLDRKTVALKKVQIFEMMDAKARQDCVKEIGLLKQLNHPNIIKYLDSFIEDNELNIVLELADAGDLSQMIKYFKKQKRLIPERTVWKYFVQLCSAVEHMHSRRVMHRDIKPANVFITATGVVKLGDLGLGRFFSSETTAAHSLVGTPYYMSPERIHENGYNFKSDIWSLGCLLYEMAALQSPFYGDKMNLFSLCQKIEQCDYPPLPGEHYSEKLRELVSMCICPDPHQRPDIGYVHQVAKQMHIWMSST

Take `CN(C)c1cc2c(Nc3ccc4nc(Cc5ccccc5)[nH]c4c3)ncnc2cn1`: the inhibition (commonly the relative decrease from the control value, in per cent) in assay [1] was 16.6%; in assay [2], 2.45%; in assay [3], 3.05%; in assay [4], 6.53%; in assay [5], 8.34%; in [6] it was 3.19%. In addition, the inhibition in [7] was -0.04%; in [8], 6.44%; in assay [9], 4.66%; in assay [10] it was 14.3%.
For `COc1cc(C)c(NC(=O)CN(C)C)cc1Nc1nc(Nc2cccc(F)c2C(N)=O)c2cc[nH]c2n1`, the inhibition was 5.68% in [1]; 1.77% in assay [2]; -0.24% in assay [3]; 3.86% in assay [4]; 3.95% in [5]; -0.84% in assay [6]. Moreover, the inhibition is -0.26% in [7], 4.83% in assay [8], 9.65% in [9] and 7.92% in assay [10].
Take `Fc1cccc(COc2ccc(Nc3ncnc4cc(-c5ccc[nH]5)sc34)cc2Cl)c1`: the inhibition in [1] turned out to be 3.19%; in [2], 1.42%; in assay [3], 4.17%; in assay [4], 3.51%; in assay [5], 5.24%; in [6], 1.65%. Also, the inhibition worked out at 3.84% in [7], 5.51% in assay [8], 2.22% in assay [9] and 1.71% in [10].
For `CN1CCC(C(=O)Nc2n[nH]c3nnc(-c4ccccc4)cc23)CC1`, the inhibition in [1] amounted to 6.54%; in assay [2] it was 2.01%; in [3] it was 4.86%; in assay [4], 5.31%; in assay [5], 4.22%; in assay [6], 2.59%. Further, the inhibition in assay [7] was determined as 0.5%; in assay [8], 5.74%; in assay [9], 4.97%; in [10] it was 12.7%.
Regarding `CC1=C(C(=O)Nc2ccc3[nH]ncc3c2)C(c2ccc(Cl)c(Cl)c2)CC(=O)N1` (stereo not given), the inhibition is -0.94% in assay [1]; 0.09% in [2]; -0.51% in [3]; 1.92% in assay [4]; 1.44% in [5]; -0.99% in assay [6]. The inhibition in [7] was -2.51%; in [8], 2.34%; in [9] it was 3.79%; in [10], 7.85%.
Take `NC(=O)c1ccc(-c2nc(-c3ccccn3)c(-c3ccc4c(c3)OCO4)[nH]2)cc1`: the inhibition in assay [1] stood at 4.06%; in assay [2] it was 1.34%; in assay [3] it was 3.26%; in assay [4], 2.44%; in assay [5], 2.69%; in assay [6], 2.04%. Also, the inhibition in assay [7] was found to be 4.68%; in assay [8] it was 2.26%; in [9] it was 1.68%; in assay [10] it was 6.53%.
With `CC(C)=Cc1cccc2c1/C(=N/Nc1ccc(S(N)(=O)=O)cc1)C(=O)N2`, the inhibition in [1] was 21.9%; in assay [2], 0.48%; in assay [3], 2.3%; in [4] it was -1.83%; in assay [5], -0.31%; in assay [6], 1.86%. The inhibition in assay [7] is 0.97%; in assay [8], -1.18%; in [9], -0.48%; in [10] it was 4.67%.
For the molecule `[O-][S+]1CCN(Cc2ccc(-c3ccc4ncnc(Nc5ccc(OCc6ccccc6)c(F)c5)c4c3)o2)CC1`, the inhibition in assay [1] is 1.45%; in assay [2], 1.95%; in assay [3], 2.41%; in assay [4], 3.45%; in assay [5], 3.23%; in assay [6] it was 1.87%. Further, the inhibition in assay [7] was -0.69%; in [8], 2.33%; in assay [9] it was 2.07%; in assay [10], 5.9%.

The record behind these values is ChEMBL document CHEMBL1961873, “Compounds: GSK PKIS; Assays: Nanosyn kinase panel” (2012).
